Measured values as given in PubChem BioAssay (NCATS).
Inconclusive results are not listed. Active and inactive are the calls of the source. Unless noted, calls come from the whole dose curve; as a rule, active = well fitted curve in the direction sought with a large enough effect; inconclusive = small, poorly fitted or top-dose-only effect, or another doubt; inactive = no such curve, though single readings can be large; an effect the other way counts as inactive or inconclusive.

Tests used:
[1] = molecular target: Lysosomal acid glucosylceramidase (Homo sapiens) (UniProt P04062); test: Glucocerebrosidase-p2 (AID 348; in the data active = potency below about 10 µM; note: potency is the fitted concentration of half-maximal effect); conditions: purified GBA, blue fluorogenic substrate, 40 min
Sequence of Lysosomal acid glucosylceramidase (Homo sapiens) (P04062 whole entry, looked up): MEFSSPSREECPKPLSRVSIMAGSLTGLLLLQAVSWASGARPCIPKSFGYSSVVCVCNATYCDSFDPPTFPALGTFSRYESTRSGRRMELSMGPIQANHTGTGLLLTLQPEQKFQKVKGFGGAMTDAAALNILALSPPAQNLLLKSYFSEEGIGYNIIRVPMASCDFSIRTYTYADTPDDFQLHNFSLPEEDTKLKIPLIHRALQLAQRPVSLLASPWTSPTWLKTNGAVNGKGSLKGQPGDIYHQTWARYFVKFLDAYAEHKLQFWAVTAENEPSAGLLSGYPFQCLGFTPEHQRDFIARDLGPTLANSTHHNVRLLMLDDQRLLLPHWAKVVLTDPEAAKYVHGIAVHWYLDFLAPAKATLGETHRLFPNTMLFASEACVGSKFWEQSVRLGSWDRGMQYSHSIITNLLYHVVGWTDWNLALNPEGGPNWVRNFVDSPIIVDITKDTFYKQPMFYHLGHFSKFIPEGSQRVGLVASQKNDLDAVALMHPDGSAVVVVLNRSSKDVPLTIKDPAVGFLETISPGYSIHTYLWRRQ
Summary of the method: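 Normal human glucocerebrosidase (0.2 nM) with blue fluorogenic substrate (80 uM final) in citrate/phosphate pH 5.9 with 10mM sodium taurocholate, 0.01% tween-20; 40 min RT, NaOH/glycine stop; fluorescence Ex 365/Em 440; AC50 from a titration from 0.6 nM upwards.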

[2] = AP1 Signaling Pathway (AID 357; active = well fitted curve in either direction with a large enough effect, not every such curve was filed as active; note: % is set by controls: 0 for no effect and ±100 for the full control effect); conditions: ME-180 AP-1-bla reporter, EGF-induced, beta-lactamase ratio, 5 h; at 7.69 µM (top of the series) unless noted
Summary of the method: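 AP-1-bla ME-180 cells with beta-lactamase reporter under AP-1 response element, stimulated with EC50 EGF; compounds titrated, 5 hours at 37 degrees Celsius. CCF4 read at 460/530 nm ratio; positive and negative modulators judged by AC50.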

[3] = molecular target: Cytochrome P450 1A2 (Homo sapiens) (UniProt P05177); test: p450-cyp1a2 (AID 410; calls by dose curve; note: potency is the fitted concentration of half-maximal effect;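 for activity change, negative = inhibition: -100% = full effect of reference inhibitor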); conditions: recombinant CYP1A2, luciferin-ME demethylation, luminescence; series mostly up to 57 µM
Sequence of Cytochrome P450 1A2 (Homo sapiens) (P05177 whole entry, looked up): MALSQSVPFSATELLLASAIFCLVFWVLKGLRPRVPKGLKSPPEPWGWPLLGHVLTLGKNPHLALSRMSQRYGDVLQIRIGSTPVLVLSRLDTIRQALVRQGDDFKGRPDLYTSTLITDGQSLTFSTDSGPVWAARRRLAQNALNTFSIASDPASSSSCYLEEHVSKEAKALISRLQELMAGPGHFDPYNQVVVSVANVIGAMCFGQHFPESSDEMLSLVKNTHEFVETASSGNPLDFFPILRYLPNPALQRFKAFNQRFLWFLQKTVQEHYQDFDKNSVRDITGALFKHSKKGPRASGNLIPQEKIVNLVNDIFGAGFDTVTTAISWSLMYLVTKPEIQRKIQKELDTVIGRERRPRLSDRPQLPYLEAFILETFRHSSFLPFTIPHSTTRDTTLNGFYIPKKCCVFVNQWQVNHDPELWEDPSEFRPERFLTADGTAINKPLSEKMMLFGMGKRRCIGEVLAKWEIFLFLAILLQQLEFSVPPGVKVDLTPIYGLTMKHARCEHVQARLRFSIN
Summary of the method: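 O-Demethylation of luciferin 6' methyl ether by human CYP1A2 is monitored as luciferase luminescence. Substrate sits at Km (100uM); enzyme is 20nM. Values are scaled to 57 uM furafylline as maximal inhibition.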

[4] = NFAT Signaling Pathway (AID 444; active = well fitted curve in either direction with a large enough effect, not every such curve was filed as active;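 note: carbachol stimulus at about its EC50 of 1 µM final; % is set by controls: 0 for no effect and ±100 for the full control effect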); conditions: Jurkat NFAT-bla M1, carbachol, beta-lactamase ratio, 5 h; at 7.69 µM (top of the series) unless noted
Summary of the method: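 Jurkat cells carrying an NFAT-driven β-lactamase reporter and co-transfected muscarinic M1 receptor were treated with compound plus carbachol (1 uM final, an EC50 level) for 5 h at 37 °C. CCF4 loading followed for 1 h at RT; 460/530 nm ratio gave %activity.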

[5] = Stat Signaling Pathway (AID 446; active = well fitted curve in either direction with a large enough effect, not every such curve was filed as active;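 note: ME-180 cervical cancer cells given 40 pM IL-6 alongside compound; SIE-controlled beta-lactamase reporter measured as 460/530 nm FRET emission ratio; % is set by controls: 0 for no effect and ±100 for the full control effect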); conditions: ME-180 (cervical carcinoma) SIE beta-lactamase reporter, IL-6 stimulated, 5 h; at 7.69 µM (top of the series) unless noted
Summary of the method: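 Normalization used AC90 stimulation (300 pM IL-6) and AC90 inhibition (125 nM pan-JAK inhibitor at 40 pM IL-6). The underlying signal is SIE-driven beta-lactamase in ME-180 cells after 5 h IL-6 exposure with compound.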

[6] = molecular target: Glucocorticoid receptor (Homo sapiens) (UniProt P04150); test: GR-GFP Redistribution (AID 450;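 active = compounds whose dose series gives a full or clear partial fitted curve of increased nuclear translocation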; note: potency is the fitted concentration of half-maximal effect); conditions: U2OS GR-GFP nuclear translocation, laser cytometry, 2 h
Sequence of Glucocorticoid receptor (Homo sapiens) (P04150 whole entry, looked up, the tested form may be a part): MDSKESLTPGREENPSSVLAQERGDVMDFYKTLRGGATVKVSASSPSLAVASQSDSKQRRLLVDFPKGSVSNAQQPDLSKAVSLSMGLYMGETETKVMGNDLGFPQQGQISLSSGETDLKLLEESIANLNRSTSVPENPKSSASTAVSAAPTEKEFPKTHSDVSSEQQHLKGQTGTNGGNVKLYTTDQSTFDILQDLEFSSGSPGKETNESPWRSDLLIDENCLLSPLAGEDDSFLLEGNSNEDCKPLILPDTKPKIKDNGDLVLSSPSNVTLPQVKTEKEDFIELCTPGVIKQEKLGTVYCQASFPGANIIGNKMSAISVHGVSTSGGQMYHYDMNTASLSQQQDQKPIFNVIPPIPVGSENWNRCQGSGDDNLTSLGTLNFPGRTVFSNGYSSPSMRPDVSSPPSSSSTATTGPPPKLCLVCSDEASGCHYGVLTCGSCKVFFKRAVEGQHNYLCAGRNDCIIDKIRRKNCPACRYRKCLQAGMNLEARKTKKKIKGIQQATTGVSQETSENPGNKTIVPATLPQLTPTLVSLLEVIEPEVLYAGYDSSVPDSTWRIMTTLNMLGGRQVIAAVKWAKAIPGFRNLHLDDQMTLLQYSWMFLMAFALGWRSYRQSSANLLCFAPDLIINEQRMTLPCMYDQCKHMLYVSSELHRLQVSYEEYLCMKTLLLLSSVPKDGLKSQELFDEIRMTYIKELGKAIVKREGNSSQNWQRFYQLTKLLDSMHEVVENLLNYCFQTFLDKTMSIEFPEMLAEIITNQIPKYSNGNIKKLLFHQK

[7] = molecular target: Glucocorticoid receptor (Homo sapiens) (UniProt P04150); test: GR-EFC Redistribution (AID 451; calls by dose curve; note: potency is the fitted concentration of half-maximal effect); conditions: CHO-K1 GR-EFC translocation, beta-gal luminescence, 2 h
Summary of the method: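 CHO-K1 cells stably expressing nuclear-localized β-gal enzyme acceptor and GR fused C-terminally to the enzyme donor fragment; ligand-driven nuclear translocation restores β-gal by complementation. Compounds titrated up to 46 uM final, 2 h at 37 °C; luminescence read.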

[8] = molecular target: Mitogen-activated protein kinase 10 (Mus musculus) (UniProt Q61831); test: JNK3 AlphaScreen Assay (AID 530; active = well fitted curve in either direction with a large enough effect, not every such curve was filed as active;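 note: kinase came from lysate of stimulated human HepG2 cells; signal reports phosphorylation of biotinylated GST-cJun 1-79 at Ser73 with 10 µM ATP; % is set by controls: 0 for no effect and ±100 for the full control effect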); conditions: JNK3 lysate, c-Jun phosphorylation; series mostly up to 57.1 µM
Summary of the method: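 Phosphorylation of biotinylated GST-cJun(1-79) at Ser73 is measured by AlphaScreen proximity luminescence. Enzyme is JNK3 in HepG2 lysates activated with interleukin-1beta and tumor necrosis factor alpha; ATP is 10 uM final.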

[9] = molecular target: 3',5'-cyclic-AMP phosphodiesterase 4B (Homo sapiens) (UniProt Q07343); test: qHTS Assay for Inhibitors of PDE-IV (AID 607; active = well fitted activation curve with a large enough effect in the main read-out, with a control signal flat, not every such curve was filed as active; note: % of control where 0% means no effect); conditions: HEK293 ACTOne CNG channel cells, membrane potential fluorescence; series mostly up to 22.9 µM
Sequence of 3',5'-cyclic-AMP phosphodiesterase 4B (Homo sapiens) (Q07343 whole entry, looked up): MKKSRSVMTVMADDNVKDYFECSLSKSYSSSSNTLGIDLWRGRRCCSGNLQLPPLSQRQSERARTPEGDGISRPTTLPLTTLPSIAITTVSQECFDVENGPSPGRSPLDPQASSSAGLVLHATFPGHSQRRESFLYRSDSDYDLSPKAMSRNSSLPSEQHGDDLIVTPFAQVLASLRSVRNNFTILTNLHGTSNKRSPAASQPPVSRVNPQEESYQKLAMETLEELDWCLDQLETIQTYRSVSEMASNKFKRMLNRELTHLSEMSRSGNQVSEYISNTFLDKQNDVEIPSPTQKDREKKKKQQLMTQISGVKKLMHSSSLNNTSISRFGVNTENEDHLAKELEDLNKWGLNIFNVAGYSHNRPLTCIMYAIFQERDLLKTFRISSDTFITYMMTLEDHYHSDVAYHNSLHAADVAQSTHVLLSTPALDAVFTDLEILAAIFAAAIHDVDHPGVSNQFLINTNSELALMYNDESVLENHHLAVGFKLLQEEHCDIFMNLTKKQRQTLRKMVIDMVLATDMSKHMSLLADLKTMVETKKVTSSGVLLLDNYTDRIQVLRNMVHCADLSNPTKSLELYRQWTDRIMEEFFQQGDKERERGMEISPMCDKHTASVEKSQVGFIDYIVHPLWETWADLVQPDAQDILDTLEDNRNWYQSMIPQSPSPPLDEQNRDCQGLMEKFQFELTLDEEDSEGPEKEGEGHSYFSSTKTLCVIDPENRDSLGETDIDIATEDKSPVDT
Summary of the method: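 HEK293 ACTOne cells with CNG channel (1000/well), endogenous PDE4; membrane potential dye, compounds up to 22.9 uM final. Fluorescence Ex 535/Em 590; RO 20-1724 (100 uM final) as reference.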

[10] = qHTS Assay for Lipid Storage Modulators (AID 1519; calls by dose curve); conditions: Drosophila S3 cells, BODIPY lipid droplet/cell ratio, laser cytometry, cells loaded with oleic acid; for activity change, negative = inhibition: at 57.5 µM (top of the series)
Summary of the method: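 Cells seeded at 5,000 per well were treated with compounds over a concentration series and loaded with oleic acid (400 uM, as added). Lipid droplet fluorescence (488 nm excitation, 500-530 nm channel) was read by laser-scanning cytometry and normalized to 20 uM Triacsin C.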

[11] = molecular target: Dual specificity protein kinase CLK4 (Homo sapiens) (UniProt Q9HAZ1); test: qHTS Assay for Inhibitors of CDC-like Kinase 4 (Kinase-Glo Assay) (AID 1770); conditions: recombinant Clk4, Kinase-Glo ATP depletion luminescence; series mostly up to 66.7 µM; note: % is set by controls: 0 for no effect and ±100 for the full control effect; nearly all actives have a fitted effect of over 65% in size
Sequence of Dual specificity protein kinase CLK4 (Homo sapiens) (Q9HAZ1 whole entry, looked up): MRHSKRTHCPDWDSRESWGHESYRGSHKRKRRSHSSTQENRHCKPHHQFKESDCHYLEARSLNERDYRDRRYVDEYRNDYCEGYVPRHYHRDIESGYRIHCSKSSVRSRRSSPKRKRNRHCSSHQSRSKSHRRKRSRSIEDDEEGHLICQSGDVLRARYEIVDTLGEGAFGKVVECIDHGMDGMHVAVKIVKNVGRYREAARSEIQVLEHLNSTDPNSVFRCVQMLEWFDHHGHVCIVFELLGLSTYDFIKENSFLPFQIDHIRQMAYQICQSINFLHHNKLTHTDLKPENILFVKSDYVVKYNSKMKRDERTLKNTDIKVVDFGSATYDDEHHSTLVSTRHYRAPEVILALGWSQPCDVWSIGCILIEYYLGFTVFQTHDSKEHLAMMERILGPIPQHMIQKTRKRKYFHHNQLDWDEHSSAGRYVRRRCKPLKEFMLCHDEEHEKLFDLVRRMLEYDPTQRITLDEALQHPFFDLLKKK
Summary of the method: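 Inhibition was judged from remaining ATP, measured by Ultra-Glo luciferase bioluminescence after Clk4 (25 nM) had acted on RS peptide at 1 uM ATP for 4.5 hours, room temperature.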

[12] = molecular target: Dual specificity protein kinase CLK4 (Homo sapiens) (UniProt Q9HAZ1); test: qHTS Assay for Inhibitors of CDC-like Kinase 4 (ADP-Glo Assay) (AID 1771); conditions: recombinant CLK4, ADP-Glo luminescence; series mostly up to 80 µM; note: % is set by controls: 0 for no effect and ±100 for the full control effect; nearly all actives have a fitted effect of over 70% in size
Summary of the method: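 Compounds are pin-transferred onto substrate mix (100 uM RS peptide, 1 uM ATP), then 25 nM Clk4 is added. After 1 hr at room temperature, ADP-Glo reagent runs 45 min, detection reagent 30 min, then luminescence is read.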

[13] = molecular target: Dual specificity protein kinase CLK4 (Homo sapiens) (UniProt Q9HAZ1); test: qHTS Assay for Inhibitors of CDC-like Kinase 4 (ADP-FP Assay) (AID 1795); conditions: Transcreener ADP fluorescence polarization; series mostly up to 50 µM;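 note: recombinant human CLK4 phosphorylating RS repeat peptide at 1 µM ATP; % is set by controls: 0 for no effect and ±100 for the full control effect; nearly all actives have a fitted effect of over 60% in size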
Summary of the method: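 Inhibition of ADP formation by 6.25 nM Clk4 is measured using 1 uM ATP and 100 uM RS repeat peptide over one hour. Produced ADP displaces a fluorescent tracer from antibody, lowering polarization.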

[14] = molecular target: Ubiquitin carboxyl-terminal hydrolase 1 (Homo sapiens) (UniProt O94782); test: Inhibitors of USP1/UAF1: Pilot qHTS (AID 504865); conditions: purified USP1/UAF1, Ub-rhodamine cleavage fluorescence; series mostly up to 54.9 µM; note: nearly all actives have a fitted effect of over 35% in size; note: potency is the fitted concentration of half-maximal effect
Sequence of Ubiquitin carboxyl-terminal hydrolase 1 (Homo sapiens) (O94782 whole entry, looked up): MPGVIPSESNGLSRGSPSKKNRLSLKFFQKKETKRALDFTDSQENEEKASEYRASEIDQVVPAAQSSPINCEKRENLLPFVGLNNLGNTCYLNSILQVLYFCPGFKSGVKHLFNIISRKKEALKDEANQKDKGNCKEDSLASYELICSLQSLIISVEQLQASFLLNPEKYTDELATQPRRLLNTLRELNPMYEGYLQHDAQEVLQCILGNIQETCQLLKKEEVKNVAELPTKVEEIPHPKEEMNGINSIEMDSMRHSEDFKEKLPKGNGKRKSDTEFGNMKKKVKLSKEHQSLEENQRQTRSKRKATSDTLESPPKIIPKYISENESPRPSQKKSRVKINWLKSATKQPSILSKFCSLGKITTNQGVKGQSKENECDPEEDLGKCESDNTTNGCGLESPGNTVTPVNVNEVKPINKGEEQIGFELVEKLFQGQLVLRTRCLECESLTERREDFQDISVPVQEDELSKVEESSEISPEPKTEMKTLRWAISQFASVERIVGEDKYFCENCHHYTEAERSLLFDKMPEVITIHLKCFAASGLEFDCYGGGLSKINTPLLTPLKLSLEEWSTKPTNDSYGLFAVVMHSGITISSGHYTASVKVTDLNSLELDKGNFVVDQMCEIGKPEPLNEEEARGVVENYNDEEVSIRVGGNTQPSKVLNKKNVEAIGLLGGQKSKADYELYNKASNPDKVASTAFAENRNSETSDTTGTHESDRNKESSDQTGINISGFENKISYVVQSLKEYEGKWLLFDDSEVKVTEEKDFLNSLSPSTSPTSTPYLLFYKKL
Summary of the method: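 Kinetic fluorescence assay: 1nM USP1/UAF1, 15 min compound preincubation, then 150nM Ub-Rho; 480/540 nm.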

[15] = Primary qHTS for small molecule stabilizers of the endoplasmic reticulum resident proteome: Secreted ER Calcium Modulated Protein (SERCaMP) assay (AID 1508630); conditions: SH-SY5Y GLuc-SERCaMP (Gaussia luciferase released on ER calcium loss) secretion, thapsigargin, luminescence; series mostly up to 38.4 µM; note: % is set by controls: 0 for no effect and ±100 for the full control effect
Summary of the method: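 The SH-SY5Y reporter protocol was run at 3 concentrations up to 38.3 uM (primary) or 11 concentrations (follow-up): 16 h compound, 100 nM thapsigargin for 4 h, then extracellular luciferase luminescence.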

[16] = molecular target: Cytochrome P450 3A4 (Homo sapiens) (UniProt P08684); test: qHTS Assay for Activators of Cytochrome P450 3A4 (AID 885); conditions: recombinant CYP3A4, Luciferin-PPXE luminescence, 60 min; series mostly up to 57.1 µM; note: nearly all actives have a fitted effect of over 65% in size
Summary of the method: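 Human CYP3A4 dealkylates Luciferin-PPXE to luciferin, which luciferase detection converts to light. Substrate was at its KM (25uM), buffer 200mM KPO4, reaction 60 min at RT.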

[17] = molecular target: Rap guanine nucleotide exchange factor 3 (Homo sapiens) (UniProt O95398); test: Confirmatory qHTS for agonist of cAMP-regulated guanine nucleotide exchange factor 3 (EPAC1) (AID 1645881); conditions: EPAC1 Rap1B BODIPY-GDP exchange fluorescence, 100% = cAMP control response; series mostly up to 154 µM;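 note: EPAC1 catalysed release of BODIPY-GDP from Rap1B seen as fluorescence loss; nearly all actives have a fitted effect of over 75% in size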
[18] = molecular target: Rap guanine nucleotide exchange factor 4 (Homo sapiens) (UniProt Q8WZA2); test: Confirmatory qHTS for agonist of cAMP-regulated guanine nucleotide exchange factor 4 (EPAC2) (AID 1645884); conditions: EPAC2 GEF activity, Rap1B-BODIPY-GDP fluorescence, percent relative to cAMP agonist control; series mostly up to 154 µM;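 note: nucleotide exchange releases bodipy-GDP from Rap1 and this lowers its fluorescence; % is set by controls: 0 for no effect and ±100 for the full control effect; nearly all actives have a fitted effect of over 65% in size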
Sequence of Rap guanine nucleotide exchange factor 4 (Homo sapiens) (Q8WZA2 whole entry, looked up): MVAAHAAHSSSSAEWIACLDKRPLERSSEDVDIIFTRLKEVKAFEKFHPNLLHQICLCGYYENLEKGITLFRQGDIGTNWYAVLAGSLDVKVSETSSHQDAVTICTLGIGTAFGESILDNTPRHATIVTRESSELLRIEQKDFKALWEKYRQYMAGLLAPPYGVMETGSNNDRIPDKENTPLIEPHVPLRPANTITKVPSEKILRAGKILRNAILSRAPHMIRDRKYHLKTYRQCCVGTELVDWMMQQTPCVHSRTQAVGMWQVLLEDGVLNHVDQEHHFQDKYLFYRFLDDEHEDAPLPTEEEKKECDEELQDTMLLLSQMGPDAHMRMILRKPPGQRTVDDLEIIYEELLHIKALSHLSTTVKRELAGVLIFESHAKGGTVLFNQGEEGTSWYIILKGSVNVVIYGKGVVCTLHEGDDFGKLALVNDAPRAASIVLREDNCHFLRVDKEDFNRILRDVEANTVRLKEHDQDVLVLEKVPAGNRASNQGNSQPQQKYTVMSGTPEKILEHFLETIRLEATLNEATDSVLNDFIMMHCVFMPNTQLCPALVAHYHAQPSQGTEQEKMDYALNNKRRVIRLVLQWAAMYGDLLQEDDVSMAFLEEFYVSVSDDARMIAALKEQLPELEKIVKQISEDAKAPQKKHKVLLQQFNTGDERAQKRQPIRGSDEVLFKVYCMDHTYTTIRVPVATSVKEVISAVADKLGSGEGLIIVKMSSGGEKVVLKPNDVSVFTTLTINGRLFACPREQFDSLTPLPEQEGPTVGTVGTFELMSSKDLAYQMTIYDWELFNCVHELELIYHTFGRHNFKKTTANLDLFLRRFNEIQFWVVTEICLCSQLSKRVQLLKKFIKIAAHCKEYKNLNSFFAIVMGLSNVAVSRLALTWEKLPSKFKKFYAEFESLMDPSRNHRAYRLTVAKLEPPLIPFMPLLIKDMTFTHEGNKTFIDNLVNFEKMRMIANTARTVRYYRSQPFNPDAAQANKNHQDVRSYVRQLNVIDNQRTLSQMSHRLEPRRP

[19] = molecular target: Rap guanine nucleotide exchange factor 4 (Homo sapiens) (UniProt Q8WZA2); test: Confirmatory qHTS for antagonist of cAMP-regulated guanine nucleotide exchange factor 4 (EPAC2) (AID 1645885); conditions: EPAC2 Rap1B-BODIPY-GDP exchange fluorescence, biochemical; series mostly up to 114 µM; note: potency is the fitted concentration of half-maximal effect; nearly all actives have a fitted effect of over 25% in size
[20] = measured here: cell count channel max response
[21] = measured here: lipid channel max response

O=c1c(-c2ccc(F)cc2)nc2cnc(Oc3cccc(Cl)c3)nc2n1C1CC1
-8.94%: max response [10, 20]
active: Potency [3] 0.316 µM
-12.9%: max response [10, 21]
inactive: Potency [1] > 11.4 µM | activity change, negative = inhibition [2] 25.5% | activity change, negative = inhibition [4] 16.4% | activity, negative = inhibition [5] -8.35% | Potency [6] > 9.22 µM | Potency [7] > 46 µM | outcome [8] | Potency [9] | activity change, negative = inhibition [10] 0.37% | Potency [11] | Potency [12] | Potency [13] | Potency [14] | Potency [15]

FC(F)(F)c1ccccc1-c1cc(NCCN2CCOCC2)ncn1
inactive: Potency [1] > 11.4 µM | activity change, negative = inhibition [2] 10.7% | activity change, negative = inhibition [4] 27.7% | activity, negative = inhibition [5] 14.2% | Potency [6] > 46 µM | Potency [7] > 46 µM | outcome [8] | Potency [9] | activity change, negative = inhibition [10] 5.67% | Potency [11] | Potency [12] | Potency [13] | Potency [14] | Potency [15]
30.8%: max response [10, 21]
25.8%: max response [10, 20]
active: Potency [3] 12.6 µM

O=C(c1cc(C(F)(F)F)cc(C(F)(F)F)c1)N1CCC2(CCCN(Cc3nccs3)C2)CC1
inactive: Potency [1] > 11.4 µM | activity change, negative = inhibition [2] -11.4% | Potency [3] | activity, negative = inhibition [5] -17.2% | Potency [7] > 46 µM | outcome [8] | Potency [9] | Potency [16] | activity change, negative = inhibition [10] -19.9% | Potency [15] | outcome [17] | outcome [18]
-1.38%: max response [10, 21]
17.8%: max response [10, 20]

COc1ccccc1CNc1nc(-c2c(C)noc2C)nc2ccccc12
active: Potency [3] 0.631 µM | Potency [14] 28.2 µM | Potency [19] 39.3 µM
19.1%: max response [10, 21]
14%: max response [10, 20]
inactive: Potency [1] > 11.4 µM | activity change, negative = inhibition [2] 2.62% | activity, negative = inhibition [5] -26.3% | Potency [7] > 46 µM | outcome [8] | Potency [16] | activity change, negative = inhibition [10] 7.14% | Potency [11] | Potency [12] | Potency [13] | Potency [15] | outcome [17] | outcome [18]

Cc1nc2cnc(N3CCOCC3)nc2n(C)c1=O
13.5%: max response [10, 21]
active: Potency [3] 6.31 µM
11.2%: max response [10, 20]
inactive: Potency [1] > 11.4 µM | activity change, negative = inhibition [2] -9.18% | activity change, negative = inhibition [4] 3.85% | activity, negative = inhibition [5] -2.49% | Potency [6] > 9.22 µM | Potency [7] > 46 µM | outcome [8] | Potency [9] | activity change, negative = inhibition [10] 4.73% | Potency [11] | Potency [12] | Potency [13] | Potency [14] | Potency [15]
